# Measured values: ChEMBL document CHEMBL3988442, “University of Dundee, Small-Polar-MMV Screening Library” (2021)
# Among all 69,000 compounds or so, about 950 (1.4%) showed an effect of 50% or more. The entries come from a sample that favours strong results as a whole.
# Tested on: Mycobacterium tuberculosis
# Assay: Cornell M. t heat shock assay; note: in the data most compounds retested in dose-response had high values
# Format: functional, organism-based
# Design: dose or concentration left out as unconfirmed
row,SMILES,Percent Effect [%]
1,Cl.O=C(NC1CCCC1)c1ccc(C2CCCNC2)nc1 (stereo not drawn),-7.361
2,CC(O)CN1CC(C)(C)CN(C(=O)CCc2ccccc2)CC1=O (stereo not drawn),50.7
3,Cc1cccc(CN2CCCC2c2cccc(Nc3nccs3)n2)c1 (stereo not drawn),104
4,CNC(=O)c1ccc(S(=O)(=O)NCCc2ccccn2)cc1,-8.04
5,CS(=O)(=O)NCCn1ccc(-c2cccs2)n1,0.1994
6,CCOc1ccc(CN2CC[C@H]3CC[C@@H](C2)N3)cc1CO,-10.09
7,CCCS(=O)(=O)NCCn1ccc(-c2cccs2)n1,-4.478
8,COc1cccc(CN2CCCCC2c2n[nH]cc2-c2cc(C)no2)c1.Cl (stereo not drawn),13.26
9,Cl.O=C(CCc1cccc(C2CCNCC2)n1)N1CCCCC1,-1.304
10,CN(CCc1cccs1)C1CCCN(Cc2noc(C3CC3)n2)C1 (stereo not drawn),32.3
11,CNC[C@H]1CC[C@H](c2cc(CN(C)S(=O)(=O)N(C)C)n(C)n2)CC1.Cl,-16.56
12,CN(C)c1ncnc2c1CCN(CC1CCCC1)CC2.O=C(O)C(F)(F)F,2.211
13,Cn1cc(CN2C[C@H]3CCC[C@@]3(COCC3CC3)C2)cn1.O=C(O)C(F)(F)F,12.92
14,CCN(Cc1ccncc1)c1cc(C2CCNCC2)nc(C)n1,-13.1
15,CC(Sc1nncn1C)C(=O)NCCCOc1ccc(F)cc1 (stereo not drawn),9.016
16,Cc1nc(N)cc(N2CCCC(COc3cccc(F)c3)C2)n1 (stereo not drawn),95.51
17,COc1cccc(Cn2c(C3CCNCC3)cc3cccnc32)c1.Cl,0.437
18,Cc1cc(N2CCC(CO)(CC3CCCCO3)CC2)nc2ccccc12 (stereo not drawn),3.069
19,COc1nn(C)c2c1CCCN(C(=O)c1cccc3cccnc13)C2.O=C(O)C(F)(F)F,-1.629
20,c1ccc(C2CCN(c3cncc(-n4cccn4)n3)CC2)cc1,-1.073
21,COCCN1CCC2(CC1)C(=O)Nc1ccc(C(=O)NC(C)C)cc12.O=C(O)C(F)(F)F,-30.6
22,CC(C(N)=O)N(C)CCCc1cc(-c2ccc(F)cc2)n(C)n1 (stereo not drawn),22.06
23,Cn1cccc1C(=O)N1C[C@H]2CN(CC3CC3)C(=O)[C@H]2C1,12.5
24,CC(C)Nc1ncnc2c1CCN(C(=O)[C@H]1CCCO1)CC2,-13.05
25,CN(CCc1ccccn1)C(=O)c1cnn(-c2ccccc2F)c1N,25.3
26,CO[C@@H]1CCN(S(=O)(=O)c2cccnc2)[C@@H]2CN(CC3CC3)C[C@@H]21.O=C(O)C(F)(F)F.O=C(O)C(F)(F)F,-1.199
27,CC(C1CCN(Cc2ccc(OC(F)F)cc2)CC1)N1CCOCC1 (stereo not drawn),96.37

row,SMILES,Percent Effect [%]
1,N#CC1(C(=O)NCCCNc2ccc(C(F)(F)F)cn2)CCCC1,102.8
2,Cc1cccc(CN2C[C@H](OCc3csc(C)n3)[C@H]3COC[C@H]32)n1.O=C(O)C(F)(F)F.O=C(O)C(F)(F)F,-14.33
3,CCCOc1ccc(CNc2cncc(-n3cccn3)n2)cc1,63.69
4,Cc1nn(C)c2nc(N(Cc3ccccn3)CC3CCCO3)sc12 (stereo not drawn),-20.31
5,CSc1ccc(CNC(c2ccccc2)c2nccn2C)cc1 (stereo not drawn),105.2
6,Cc1ccsc1C1CCCCCN1Cc1cn(C)nc1C (stereo not drawn),17.22
7,Cc1cnn(CC2CCCN2Cc2nccn2C)c1 (stereo not drawn),15.87
8,Cc1c(NC(=O)c2ccc(Br)cc2)c(C(=O)N(C)C)nn1C,5.328
9,Cc1nn(C(C)C)c(C)c1NC(=O)c1ccccc1,-7.424
10,CCC1(O)CCCN(c2ncnc3c2c(C)nn3C)C1 (stereo not drawn),10.34
11,CCOC(=O)c1c(NC(=O)CN2CCN(C(C)=O)CC2)sc(C)c1C,-7.801
12,O=C(CN1CCCC(c2ccn[nH]2)C1)N1CCCc2ccccc21 (stereo not drawn),-24.99
13,Cc1cccc(CN2C(=O)C[C@H]3[C@@H]2CCN3Cc2ccco2)n1.O=C(O)C(F)(F)F.O=C(O)C(F)(F)F,-4.137
14,Cl.O=C(NCc1cccc(Cl)c1)C1=NOC2(CCNC2)C1 (stereo not drawn),-31.4
15,CC(=O)N1C[C@@H]2CN(Cc3cccnc3)CCO[C@@H]2C1.O=C(O)C(F)(F)F.O=C(O)C(F)(F)F,-47.04
16,CNC(=O)c1cccc(CNC(C)c2ccc(F)cc2N(C)C)c1 (stereo not drawn),101.5
17,Cc1nnc(N2CC[C@H]3O[C@H](C(=O)NCc4ccccn4)CC[C@H]32)s1.O=C(O)C(F)(F)F.O=C(O)C(F)(F)F,-4.989
18,C[S+]([O-])c1nncn1CC(=O)c1ccc(OC(F)F)cc1 (stereo not drawn),27.46
19,CC(C)Cc1cc(NC(=O)c2ccncc2)n(C)n1,18.34
20,Cc1cccc(CN2CCc3nnc(CN4CCCC4=O)n3CC2)n1.O=C(O)C(F)(F)F,-34.57
21,CC1c2ncc(Cn3cccn3)n2CCN1Cc1cccnc1.O=C(O)C(F)(F)F.O=C(O)C(F)(F)F (stereo not drawn),-18.15
22,COCCN1CCCn2c(nc(CNC(=O)COC)cc2=O)C1.O=C(O)C(F)(F)F,37.74
23,Cc1cc(C)cc(N2CCN(C(=O)CCN3C[C@@H]4CC[C@H]3C4)CC2=O)c1,-4.633
24,CCS(=O)(=O)Nc1cnn(Cc2cccc(C)c2)c1,-6.735
25,CC(C)(O)CN1CCC(=O)N(Cc2ccco2)Cc2cc(F)ccc21,-9.768
26,CCOc1ccc2nc(CN3CCC(CN)C3)ccc2c1 (stereo not drawn),106.9
